Test results published in PubChem BioAssay (NCI).
About 83,000 compounds went through this panel and 20% of them were active in at least one assay; those are over-represented in the sample as a whole.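 Treatment: one concentration, 48 hours, 96-well format. Scoring: percent growth, with anything below 10 considered active.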 Calls of active or inactive are those of the source.

Columns and labels:
Assay in all cases: NCI-60 one-dose screen, 48 h (100 = growth as untreated, 0 = no growth, -100 = all killed)
Settings in all cases: 10 µM unless noted
HCT-15 colon = system: HCT-15 colon
HT29 colon = system: HT29 colon
SNB-75 CNS = system: SNB-75 CNS
SNB-19 CNS = system: SNB-19 CNS
U251 CNS = system: U251 CNS
PC-3 prostate = system: PC-3 prostate
SK-MEL-5 melanoma = system: SK-MEL-5 melanoma
UACC-62 melanoma = system: UACC-62 melanoma
LOX IMVI melanoma = system: LOX IMVI melanoma
SK-MEL-28 melanoma = system: SK-MEL-28 melanoma
SK-MEL-2 melanoma = system: SK-MEL-2 melanoma
SN12C renal = system: SN12C renal
UO-31 renal = system: UO-31 renal
TK-10 renal = system: TK-10 renal
ACHN renal = system: ACHN renal
CAKI-1 renal = system: CAKI-1 renal
A498 renal = system: A498 renal
MOLT-4 leukemia = system: MOLT-4 leukemia
CCRF-CEM leukemia = system: CCRF-CEM leukemia
EKVX NSCLC = system: EKVX NSCLC

Measured: growth

CCCCCCCCCCCCCCC(C(=O)OCC)C(=O)OCC
inactive: HCT-15 colon 99.5% | HT29 colon 115% | SNB-75 CNS 94.7% | SNB-19 CNS 102% | U251 CNS 104% | PC-3 prostate 108% | SK-MEL-5 melanoma 99.3% | UACC-62 melanoma 101% | LOX IMVI melanoma 119% | SK-MEL-28 melanoma 102% | SK-MEL-2 melanoma 112% | SN12C renal 101% | UO-31 renal 93% | TK-10 renal 117% | ACHN renal 98.3% | CAKI-1 renal 90.8% | A498 renal 105% | MOLT-4 leukemia 109%

COc1cc(OC)cc(-c2n/c(=C\c3c(O)[nH]c4ccc(Cl)cc34)cc3c2=Nc2ccccc2-3)c1
inactive: HCT-15 colon 84.2% | HT29 colon 15.6% | SNB-75 CNS 93.7% | SNB-19 CNS 79.5% | U251 CNS 17.6% | PC-3 prostate 69.3% | SK-MEL-5 melanoma 92.9% | UACC-62 melanoma 104% | LOX IMVI melanoma 18.8% | SK-MEL-28 melanoma 109% | SK-MEL-2 melanoma 100% | SN12C renal 93.5% | UO-31 renal 66.4% | TK-10 renal 116% | ACHN renal 81.3% | CAKI-1 renal 82.1% | A498 renal 94.2% | MOLT-4 leukemia 30.5%

CCc1ccc(-c2ccc(NC3CCCCCC3)nn2)cc1S(N)(=O)=O
inactive: HCT-15 colon 96.4% | HT29 colon 91.3% | SNB-75 CNS 97.2% | SNB-19 CNS 103% | U251 CNS 95.8% | PC-3 prostate 94.4% | SK-MEL-5 melanoma 98.5% | UACC-62 melanoma 97.8% | LOX IMVI melanoma 100% | SK-MEL-28 melanoma 105% | SK-MEL-2 melanoma 99.3% | SN12C renal 101% | UO-31 renal 102% | TK-10 renal 93.4% | ACHN renal 96.1% | CAKI-1 renal 96.6% | A498 renal 107% | MOLT-4 leukemia 91.7%

NC(=S)N/N=C(/c1cccs1)C1CC1
inactive: HCT-15 colon 71% | HT29 colon 58.4% | SNB-75 CNS 77.2% | SNB-19 CNS 100% | U251 CNS 72.9% | PC-3 prostate 63.5% | SK-MEL-5 melanoma 106% | UACC-62 melanoma 98.8% | LOX IMVI melanoma 68.3% | SK-MEL-28 melanoma 101% | SK-MEL-2 melanoma 160% | SN12C renal 82.6% | UO-31 renal 76.2% | TK-10 renal 124% | ACHN renal 83.9% | CAKI-1 renal 98.8% | A498 renal 106% | MOLT-4 leukemia 29.2%

CC1=C(C(=O)Nc2ccc(F)cc2)C(c2ccccc2)C2=C(CC(C)(C)CC2=O)N1 (configuration not stated)
inactive: HCT-15 colon 77.8% | HT29 colon 96.3% | SNB-75 CNS 65.8% | SNB-19 CNS 87.4% | U251 CNS 69.8% | PC-3 prostate 54.6% | SK-MEL-5 melanoma 38.2% | UACC-62 melanoma 55.6% | LOX IMVI melanoma 79% | SK-MEL-28 melanoma 68% | SK-MEL-2 melanoma 89.4% | SN12C renal 70.1% | UO-31 renal 60.1% | TK-10 renal 104% | ACHN renal 82.7% | CAKI-1 renal 64.3% | A498 renal 47.1% | CCRF-CEM leukemia 62.3% | MOLT-4 leukemia 62.9%

CCOC(=O)c1c(NC(=O)c2ccccc2)sc2c(O)c(CN(CC)CC)ccc12
inactive: HCT-15 colon 15.7% | SNB-19 CNS 43.8% | PC-3 prostate 22.8% | UACC-62 melanoma 21.2% | LOX IMVI melanoma 13.3% | SK-MEL-28 melanoma 40% | SN12C renal 24.3% | UO-31 renal 37.5% | TK-10 renal 19.8% | ACHN renal 29.5% | MOLT-4 leukemia 14%
active: HT29 colon 2.28% | SNB-75 CNS -26.2% | U251 CNS 1.72% | SK-MEL-5 melanoma -51.3% | SK-MEL-2 melanoma 7.87% | CAKI-1 renal 1.51% | A498 renal -22.7% | CCRF-CEM leukemia 5.79%

COc1ccc(C(=O)C(C#N)c2cc(OC)c(OC)c(OC)c2)cc1 (configuration not stated)
inactive: HCT-15 colon 102% | HT29 colon 99.2% | SNB-75 CNS 90.7% | SNB-19 CNS 108% | U251 CNS 98.2% | PC-3 prostate 99% | SK-MEL-5 melanoma 102% | UACC-62 melanoma 105% | LOX IMVI melanoma 97.8% | SK-MEL-28 melanoma 104% | SK-MEL-2 melanoma 99.7% | SN12C renal 109% | UO-31 renal 96.5% | TK-10 renal 94% | ACHN renal 104% | CAKI-1 renal 129% | CCRF-CEM leukemia 102% | MOLT-4 leukemia 88%

COC(=O)c1cc2oc(/C=N/NC(=O)c3cc4oc(-c5cccc(C(F)(F)F)c5)cc4[nH]3)cc2n1Cc1ccccc1
active: CCRF-CEM leukemia -26%
inactive: HCT-15 colon 98.1% | HT29 colon 104% | SNB-75 CNS 84.4% | SNB-19 CNS 112% | U251 CNS 101% | PC-3 prostate 90.3% | SK-MEL-5 melanoma 108% | UACC-62 melanoma 83.4% | LOX IMVI melanoma 97.6% | SK-MEL-28 melanoma 113% | SK-MEL-2 melanoma 107% | SN12C renal 104% | UO-31 renal 91.5% | TK-10 renal 86.3% | ACHN renal 106% | A498 renal 85.8% | MOLT-4 leukemia 77.8%

C#CC[C@@H]1C[C@]2(C)[C@H]3CC=C4[C@H]5CC(C)(C)CC[C@]5(C(=O)NCCCCN)CC[C@@]4(C)[C@]3(C)CC[C@H]2C(C)(C)[C@H]1OC(C)=O
active: HCT-15 colon 8.51% | HT29 colon 5.83% | SNB-75 CNS -79.9% | SNB-19 CNS 6.48% | U251 CNS -77.9% | LOX IMVI melanoma -70.2% | SN12C renal -51.2% | UO-31 renal -44.3% | TK-10 renal -27.5% | ACHN renal -91.6% | CAKI-1 renal -70%
inactive: PC-3 prostate 27% | SK-MEL-5 melanoma 93.9% | UACC-62 melanoma 106% | SK-MEL-28 melanoma 102% | EKVX NSCLC 81.1% | A498 renal 104% | CCRF-CEM leukemia 17.9% | MOLT-4 leukemia 12.2%

Cc1ccc(N2C3c4ccccc4N(S(=O)(=O)c4ccc(C)cc4)C2c2ccccc2N3S(=O)(=O)c2ccc(C)cc2)cc1
inactive: HCT-15 colon 94.9% | HT29 colon 101% | SNB-75 CNS 89.5% | SNB-19 CNS 111% | U251 CNS 91.8% | PC-3 prostate 90.4% | SK-MEL-5 melanoma 103% | UACC-62 melanoma 99.6% | LOX IMVI melanoma 98.7% | SK-MEL-28 melanoma 99.3% | SK-MEL-2 melanoma 111% | SN12C renal 94.9% | TK-10 renal 128% | ACHN renal 95.2% | CAKI-1 renal 100% | CCRF-CEM leukemia 89.2% | MOLT-4 leukemia 93.5%

C[C@@H]1C[C@H](N)C[C@H](c2ccncc2NC(=O)c2ccc(F)c(-c3c(F)cccc3F)n2)C1
inactive: HCT-15 colon 52.4% | HT29 colon 10.9% | SNB-75 CNS 40.5% | SNB-19 CNS 69.3% | U251 CNS 42.6% | PC-3 prostate 24.2% | UACC-62 melanoma 25.3% | LOX IMVI melanoma 33.1% | SK-MEL-28 melanoma 12.2% | EKVX NSCLC 74.9% | SN12C renal 58.2% | UO-31 renal 25.3% | TK-10 renal 67.6% | ACHN renal 60.5% | CAKI-1 renal 27.7% | A498 renal 35.9%
active: SK-MEL-5 melanoma -59.8% | MOLT-4 leukemia 9.29%

CC(=O)OC1Oc2cc(C)c(C)cc2-c2oc(=O)c(-c3ccc(F)cc3)cc21 (configuration not stated)
inactive: HCT-15 colon 46.6% | HT29 colon 16.1% | SNB-75 CNS 77.9% | SNB-19 CNS 90.5% | U251 CNS 53.5% | PC-3 prostate 60.2% | SK-MEL-5 melanoma 55.2% | UACC-62 melanoma 49.8% | LOX IMVI melanoma 60.2% | SK-MEL-28 melanoma 64.2% | EKVX NSCLC 81.7% | SN12C renal 83.2% | UO-31 renal 62.2% | TK-10 renal 120% | ACHN renal 89.5% | A498 renal 47.9% | CCRF-CEM leukemia 36%

CCN(CC)c1ccc2nc3c4ccccc4c(=O)cc-3n(-c3ccccc3)c2c1
active: HCT-15 colon 5.16% | HT29 colon 6.55% | SNB-75 CNS -2.25% | PC-3 prostate 6.03% | SK-MEL-5 melanoma -98.1% | UACC-62 melanoma -8.44% | LOX IMVI melanoma -23.2% | SK-MEL-28 melanoma 9.68% | EKVX NSCLC -4.16% | UO-31 renal -26.2% | ACHN renal -1% | CAKI-1 renal -17.8% | MOLT-4 leukemia 2.41%
inactive: SNB-19 CNS 23.6% | U251 CNS 18.9% | SN12C renal 13.2% | TK-10 renal 13.6% | A498 renal 17.6% | CCRF-CEM leukemia 15.7%

COc1ccc(-c2nsc3c2NC(=O)CC3c2ccc3c(c2)OCO3)cc1 (configuration not stated)
active: HT29 colon 3.39% | SNB-75 CNS 7.61% | PC-3 prostate 3.81% | CCRF-CEM leukemia 3.82%
inactive: HCT-15 colon 29.4% | SNB-19 CNS 57.5% | U251 CNS 12.2% | SK-MEL-5 melanoma 25.8% | UACC-62 melanoma 42.7% | LOX IMVI melanoma 37.9% | SK-MEL-28 melanoma 56.5% | SK-MEL-2 melanoma 26.4% | SN12C renal 55.8% | TK-10 renal 32.3% | ACHN renal 50.3% | CAKI-1 renal 26.1% | MOLT-4 leukemia 18.4%

COc1cccc(NC(=O)c2c(-c3ccccc3)c(-c3ccccc3)n[nH]c2=O)c1
inactive: HCT-15 colon 97.6% | HT29 colon 101% | SNB-75 CNS 77.9% | SNB-19 CNS 93.4% | U251 CNS 101% | PC-3 prostate 94.6% | SK-MEL-5 melanoma 99.4% | UACC-62 melanoma 92.9% | LOX IMVI melanoma 96.3% | SK-MEL-28 melanoma 102% | SK-MEL-2 melanoma 134% | SN12C renal 96.7% | TK-10 renal 120% | ACHN renal 94% | CAKI-1 renal 86.9% | A498 renal 96.9% | MOLT-4 leukemia 67.8%

COc1cc(NC(C)CCCN)c2ncccc2c1Oc1ccc(Cl)cc1 (configuration not stated)
inactive: HCT-15 colon 84.5% | HT29 colon 34.5% | SNB-75 CNS 78.7% | SNB-19 CNS 91% | U251 CNS 72.7% | PC-3 prostate 63.9% | SK-MEL-5 melanoma 81% | UACC-62 melanoma 91.1% | LOX IMVI melanoma 39.9% | SK-MEL-28 melanoma 109% | EKVX NSCLC 77.1% | SN12C renal 77.3% | UO-31 renal 41.5% | TK-10 renal 101% | ACHN renal 82.6% | CAKI-1 renal 68.7% | A498 renal 71.1% | CCRF-CEM leukemia 77% | MOLT-4 leukemia 52.9%

O=C(Nc1ccc(OS(=O)(=O)c2ccc(F)cc2)cc1)C12CC3CC(CC(C3)C1)C2
inactive: HCT-15 colon 42.3% | SNB-75 CNS 101% | SNB-19 CNS 77.9% | U251 CNS 84% | PC-3 prostate 38% | SK-MEL-5 melanoma 28.3% | UACC-62 melanoma 68% | LOX IMVI melanoma 61.6% | SK-MEL-28 melanoma 79.7% | SK-MEL-2 melanoma 86% | SN12C renal 77.3% | TK-10 renal 87.5% | ACHN renal 76.5% | CAKI-1 renal 79.2% | A498 renal 40.4% | CCRF-CEM leukemia 52.1% | MOLT-4 leukemia 33.3%
active: HT29 colon 7.52%
